The target in assay [1] is High affinity nerve growth factor receptor (Homo sapiens) (UniProt P04629). Conditions: at 1 µM.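 Note: each value is the mean percent inhibition of TRKA.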
For assay [2], the target named is BDNF/NT-3 growth factors receptor (Homo sapiens) (UniProt Q16620). Conditions: at 0.1 µM.
Assay [3] shares this target. Conditions: at 1 µM.
The target of assay [4] is NT-3 growth factor receptor (Homo sapiens) (UniProt Q16288). Conditions: at 0.1 µM.
For assay [5] the target is unchanged. The note with it: at 1 µM.
For assay [6], the target named is T1, Tyrosine-protein kinase TXK (Homo sapiens) (UniProt P42681).
T1 sequence (whole entry): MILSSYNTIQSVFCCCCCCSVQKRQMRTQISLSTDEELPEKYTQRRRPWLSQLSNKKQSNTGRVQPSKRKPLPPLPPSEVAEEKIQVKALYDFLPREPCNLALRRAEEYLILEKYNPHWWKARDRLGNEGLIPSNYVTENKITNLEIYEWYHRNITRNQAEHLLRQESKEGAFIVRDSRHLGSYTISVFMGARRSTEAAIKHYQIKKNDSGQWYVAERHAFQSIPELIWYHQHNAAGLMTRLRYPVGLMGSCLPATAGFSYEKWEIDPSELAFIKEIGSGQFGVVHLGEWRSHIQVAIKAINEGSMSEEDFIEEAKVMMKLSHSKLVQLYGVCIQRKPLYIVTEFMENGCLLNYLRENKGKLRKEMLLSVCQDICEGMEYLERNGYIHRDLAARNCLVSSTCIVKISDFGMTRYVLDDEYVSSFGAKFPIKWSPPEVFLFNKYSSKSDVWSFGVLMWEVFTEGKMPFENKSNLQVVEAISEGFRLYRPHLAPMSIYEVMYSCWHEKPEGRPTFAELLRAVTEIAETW
Conditions: at 0.1 µM.

Assay [7] has as its target T1, Tyrosine-protein kinase TXK (Homo sapiens). Conditions: at 1 µM.
For assay [8], the target named is Non-receptor tyrosine-protein kinase TYK2 (Homo sapiens) (UniProt P29597). Conditions: at 0.1 µM.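 Note: each value is a mean of the inhibition readings.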
The target in assay [9] is T2, Dual specificity protein kinase TTK (Homo sapiens) (UniProt P33981).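 Note: reported figures are mean TTK inhibition at 1 µM.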
T2 sequence (whole entry): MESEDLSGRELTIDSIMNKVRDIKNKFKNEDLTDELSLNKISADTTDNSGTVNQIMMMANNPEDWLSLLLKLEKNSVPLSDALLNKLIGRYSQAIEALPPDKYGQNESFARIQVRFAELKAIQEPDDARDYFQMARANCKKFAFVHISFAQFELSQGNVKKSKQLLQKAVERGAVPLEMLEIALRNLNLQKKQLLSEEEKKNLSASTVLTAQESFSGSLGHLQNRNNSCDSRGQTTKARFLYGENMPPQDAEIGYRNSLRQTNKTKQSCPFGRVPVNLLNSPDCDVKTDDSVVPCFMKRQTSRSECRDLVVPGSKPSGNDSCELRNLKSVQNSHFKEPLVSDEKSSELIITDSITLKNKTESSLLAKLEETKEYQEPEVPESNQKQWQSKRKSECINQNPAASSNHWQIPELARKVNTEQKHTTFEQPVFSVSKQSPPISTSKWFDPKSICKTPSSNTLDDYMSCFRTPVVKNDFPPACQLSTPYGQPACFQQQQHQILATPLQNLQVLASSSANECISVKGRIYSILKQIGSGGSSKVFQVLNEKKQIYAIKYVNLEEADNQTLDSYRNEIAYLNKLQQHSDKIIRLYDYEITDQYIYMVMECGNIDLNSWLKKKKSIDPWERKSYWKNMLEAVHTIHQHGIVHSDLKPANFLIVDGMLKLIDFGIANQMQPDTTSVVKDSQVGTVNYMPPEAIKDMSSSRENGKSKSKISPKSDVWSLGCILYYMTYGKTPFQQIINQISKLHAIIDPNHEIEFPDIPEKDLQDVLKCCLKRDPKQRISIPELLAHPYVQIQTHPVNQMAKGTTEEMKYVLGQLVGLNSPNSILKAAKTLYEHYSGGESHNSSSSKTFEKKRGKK
The note with it: at 1 µM.

Assay [10] concerns the target T3, Aurora kinase A (Homo sapiens) (UniProt O14965).
T3 sequence (whole entry): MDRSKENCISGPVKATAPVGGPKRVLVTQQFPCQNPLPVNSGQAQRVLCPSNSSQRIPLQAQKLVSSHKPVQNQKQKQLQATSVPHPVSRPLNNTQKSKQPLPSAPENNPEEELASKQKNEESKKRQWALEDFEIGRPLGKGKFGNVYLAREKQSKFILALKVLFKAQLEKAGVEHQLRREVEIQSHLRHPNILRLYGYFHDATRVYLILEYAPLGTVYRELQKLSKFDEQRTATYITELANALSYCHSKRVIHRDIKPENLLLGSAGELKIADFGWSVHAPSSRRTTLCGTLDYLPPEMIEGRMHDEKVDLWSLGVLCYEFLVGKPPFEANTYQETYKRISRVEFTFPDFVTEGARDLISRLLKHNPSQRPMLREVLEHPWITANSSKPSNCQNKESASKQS
The note with it: at 0.1 µM.

In assay [11] the target is T3, Aurora kinase A (Homo sapiens). The note with it: at 1 µM.
For assay [12], the target named is Aurora kinase B (Homo sapiens) (UniProt Q96GD4). The note with it: at 0.1 µM.
Assay [13] shares this target. Conditions: at 1 µM.
Assay [14] addresses T4, Aurora kinase C (Homo sapiens) (UniProt Q9UQB9).
T4 sequence (whole entry): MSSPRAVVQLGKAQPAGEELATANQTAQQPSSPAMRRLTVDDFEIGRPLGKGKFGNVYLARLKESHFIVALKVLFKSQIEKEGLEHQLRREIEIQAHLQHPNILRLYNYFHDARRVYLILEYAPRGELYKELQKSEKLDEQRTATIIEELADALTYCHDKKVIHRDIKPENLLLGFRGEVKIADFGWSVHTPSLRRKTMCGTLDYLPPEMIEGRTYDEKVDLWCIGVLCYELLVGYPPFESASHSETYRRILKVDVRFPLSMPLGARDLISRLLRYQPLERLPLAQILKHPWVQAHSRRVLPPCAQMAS
The note with it: at 0.1 µM.

Assay [15] deals with T4, Aurora kinase C (Homo sapiens). Conditions: at 1 µM.
Assay [16] concerns the target Serine/threonine-protein kinase 10 (Homo sapiens) (UniProt O94804). Conditions: at 0.1 µM.
For assay [17] the target is unchanged. The note with it: at 1 µM.
Assay [18] addresses T5, Mitogen-activated protein kinase kinase kinase kinase 2 (Homo sapiens) (UniProt Q12851).
T5 sequence (whole entry): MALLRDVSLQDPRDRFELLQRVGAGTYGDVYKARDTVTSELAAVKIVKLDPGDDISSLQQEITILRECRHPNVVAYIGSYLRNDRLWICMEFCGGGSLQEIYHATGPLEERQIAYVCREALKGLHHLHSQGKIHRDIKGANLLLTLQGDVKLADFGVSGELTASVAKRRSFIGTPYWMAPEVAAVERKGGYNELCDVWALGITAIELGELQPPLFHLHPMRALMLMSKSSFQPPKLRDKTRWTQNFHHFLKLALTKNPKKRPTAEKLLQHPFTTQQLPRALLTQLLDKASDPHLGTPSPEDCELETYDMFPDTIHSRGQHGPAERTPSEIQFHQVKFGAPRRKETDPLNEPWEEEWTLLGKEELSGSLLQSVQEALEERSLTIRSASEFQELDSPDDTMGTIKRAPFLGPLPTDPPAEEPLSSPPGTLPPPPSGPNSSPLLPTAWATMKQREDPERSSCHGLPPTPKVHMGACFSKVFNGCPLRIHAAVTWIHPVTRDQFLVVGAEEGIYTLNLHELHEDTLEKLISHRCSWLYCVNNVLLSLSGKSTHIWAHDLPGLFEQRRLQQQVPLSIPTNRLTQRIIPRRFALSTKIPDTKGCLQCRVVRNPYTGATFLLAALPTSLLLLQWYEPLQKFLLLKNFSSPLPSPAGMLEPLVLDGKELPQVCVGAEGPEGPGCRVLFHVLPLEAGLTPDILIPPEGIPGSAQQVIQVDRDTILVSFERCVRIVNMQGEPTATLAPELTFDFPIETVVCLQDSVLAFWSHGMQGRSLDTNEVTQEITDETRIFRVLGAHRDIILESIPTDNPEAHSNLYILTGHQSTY
Conditions: at 0.1 µM.

Assay [19] has as its target T5, Mitogen-activated protein kinase kinase kinase kinase 2 (Homo sapiens). Conditions: at 1 µM.
In assay [20] the target is Mitogen-activated protein kinase kinase kinase kinase 4 (Homo sapiens) (UniProt O95819). The note with it: at 0.1 µM.

SMILES strings stand for the structures.

Chain of Non-receptor tyrosine-protein kinase TYK2 (Homo sapiens) (P29597 whole entry): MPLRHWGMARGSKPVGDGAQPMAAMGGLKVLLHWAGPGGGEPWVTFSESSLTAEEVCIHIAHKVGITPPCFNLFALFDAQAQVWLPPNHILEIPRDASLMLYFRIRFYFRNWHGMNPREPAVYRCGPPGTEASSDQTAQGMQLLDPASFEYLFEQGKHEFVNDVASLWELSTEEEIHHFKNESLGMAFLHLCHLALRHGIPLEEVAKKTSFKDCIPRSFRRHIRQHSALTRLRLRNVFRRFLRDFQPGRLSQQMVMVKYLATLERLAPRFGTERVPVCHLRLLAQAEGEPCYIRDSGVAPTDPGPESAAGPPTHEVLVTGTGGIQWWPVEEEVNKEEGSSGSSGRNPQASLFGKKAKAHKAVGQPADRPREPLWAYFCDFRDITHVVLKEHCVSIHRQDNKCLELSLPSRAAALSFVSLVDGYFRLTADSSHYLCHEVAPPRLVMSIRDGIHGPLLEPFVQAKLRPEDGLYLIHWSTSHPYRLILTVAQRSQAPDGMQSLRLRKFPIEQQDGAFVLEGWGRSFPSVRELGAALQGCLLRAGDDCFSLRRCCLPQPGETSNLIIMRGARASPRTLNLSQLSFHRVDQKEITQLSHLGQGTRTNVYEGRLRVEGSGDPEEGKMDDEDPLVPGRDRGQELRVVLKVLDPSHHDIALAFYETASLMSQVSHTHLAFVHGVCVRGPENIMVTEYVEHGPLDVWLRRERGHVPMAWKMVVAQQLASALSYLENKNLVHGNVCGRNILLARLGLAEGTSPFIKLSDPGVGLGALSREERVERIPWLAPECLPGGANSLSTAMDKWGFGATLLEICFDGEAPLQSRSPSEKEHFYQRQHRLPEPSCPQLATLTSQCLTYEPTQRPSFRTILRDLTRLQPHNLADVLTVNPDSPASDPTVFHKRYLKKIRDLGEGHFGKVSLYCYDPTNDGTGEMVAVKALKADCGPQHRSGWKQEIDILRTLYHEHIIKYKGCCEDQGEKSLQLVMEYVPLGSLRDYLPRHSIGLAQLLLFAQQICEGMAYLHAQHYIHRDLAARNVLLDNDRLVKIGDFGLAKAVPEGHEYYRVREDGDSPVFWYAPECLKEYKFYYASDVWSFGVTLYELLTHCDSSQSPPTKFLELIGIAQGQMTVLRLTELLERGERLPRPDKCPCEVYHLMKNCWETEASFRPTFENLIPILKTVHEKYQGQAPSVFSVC
Chain of Mitogen-activated protein kinase kinase kinase kinase 4 (Homo sapiens) (O95819 2-1239 limits assumed): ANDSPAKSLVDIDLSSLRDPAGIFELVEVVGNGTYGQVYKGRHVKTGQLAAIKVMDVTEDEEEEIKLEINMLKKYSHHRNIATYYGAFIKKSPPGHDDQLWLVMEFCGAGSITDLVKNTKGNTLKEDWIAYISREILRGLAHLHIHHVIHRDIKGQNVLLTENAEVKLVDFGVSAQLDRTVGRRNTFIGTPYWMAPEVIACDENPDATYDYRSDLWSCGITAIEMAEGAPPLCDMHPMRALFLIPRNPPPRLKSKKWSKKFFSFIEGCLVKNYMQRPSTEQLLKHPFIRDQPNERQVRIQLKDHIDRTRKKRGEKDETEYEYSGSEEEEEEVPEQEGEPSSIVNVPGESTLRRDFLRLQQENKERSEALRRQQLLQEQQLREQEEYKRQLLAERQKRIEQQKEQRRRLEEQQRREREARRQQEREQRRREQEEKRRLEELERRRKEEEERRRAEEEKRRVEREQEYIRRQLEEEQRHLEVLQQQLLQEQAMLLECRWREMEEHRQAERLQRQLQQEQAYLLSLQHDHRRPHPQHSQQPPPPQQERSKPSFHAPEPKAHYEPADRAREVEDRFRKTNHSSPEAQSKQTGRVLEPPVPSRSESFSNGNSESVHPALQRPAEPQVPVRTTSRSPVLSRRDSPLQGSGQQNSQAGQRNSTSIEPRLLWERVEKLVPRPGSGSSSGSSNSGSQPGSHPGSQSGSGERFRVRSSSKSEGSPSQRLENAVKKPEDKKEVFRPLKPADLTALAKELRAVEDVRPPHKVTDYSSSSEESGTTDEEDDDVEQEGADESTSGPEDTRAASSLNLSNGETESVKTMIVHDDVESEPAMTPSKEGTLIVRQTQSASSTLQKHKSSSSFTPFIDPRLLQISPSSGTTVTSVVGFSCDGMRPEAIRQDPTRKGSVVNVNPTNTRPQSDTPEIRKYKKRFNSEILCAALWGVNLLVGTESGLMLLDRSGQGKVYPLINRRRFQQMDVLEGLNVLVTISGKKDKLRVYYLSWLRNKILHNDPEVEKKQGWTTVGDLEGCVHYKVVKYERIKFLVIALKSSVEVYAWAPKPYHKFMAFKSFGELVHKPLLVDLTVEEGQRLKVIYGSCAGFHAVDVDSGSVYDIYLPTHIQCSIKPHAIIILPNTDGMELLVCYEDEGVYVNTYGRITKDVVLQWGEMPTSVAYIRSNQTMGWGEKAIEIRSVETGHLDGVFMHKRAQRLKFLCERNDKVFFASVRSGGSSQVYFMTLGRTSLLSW
Chain of Aurora kinase B (Homo sapiens) (Q96GD4 whole entry): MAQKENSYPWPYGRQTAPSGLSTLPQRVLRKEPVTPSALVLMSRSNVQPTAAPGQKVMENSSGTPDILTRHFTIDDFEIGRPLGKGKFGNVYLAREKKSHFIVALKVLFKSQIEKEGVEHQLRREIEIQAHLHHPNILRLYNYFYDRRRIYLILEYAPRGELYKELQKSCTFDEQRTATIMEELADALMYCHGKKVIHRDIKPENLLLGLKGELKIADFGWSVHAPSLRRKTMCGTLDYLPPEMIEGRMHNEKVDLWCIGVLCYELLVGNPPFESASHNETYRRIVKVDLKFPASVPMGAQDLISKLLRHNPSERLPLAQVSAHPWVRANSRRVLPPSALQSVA
Chain of BDNF/NT-3 growth factors receptor (Homo sapiens) (Q16620 32-822 limits assumed): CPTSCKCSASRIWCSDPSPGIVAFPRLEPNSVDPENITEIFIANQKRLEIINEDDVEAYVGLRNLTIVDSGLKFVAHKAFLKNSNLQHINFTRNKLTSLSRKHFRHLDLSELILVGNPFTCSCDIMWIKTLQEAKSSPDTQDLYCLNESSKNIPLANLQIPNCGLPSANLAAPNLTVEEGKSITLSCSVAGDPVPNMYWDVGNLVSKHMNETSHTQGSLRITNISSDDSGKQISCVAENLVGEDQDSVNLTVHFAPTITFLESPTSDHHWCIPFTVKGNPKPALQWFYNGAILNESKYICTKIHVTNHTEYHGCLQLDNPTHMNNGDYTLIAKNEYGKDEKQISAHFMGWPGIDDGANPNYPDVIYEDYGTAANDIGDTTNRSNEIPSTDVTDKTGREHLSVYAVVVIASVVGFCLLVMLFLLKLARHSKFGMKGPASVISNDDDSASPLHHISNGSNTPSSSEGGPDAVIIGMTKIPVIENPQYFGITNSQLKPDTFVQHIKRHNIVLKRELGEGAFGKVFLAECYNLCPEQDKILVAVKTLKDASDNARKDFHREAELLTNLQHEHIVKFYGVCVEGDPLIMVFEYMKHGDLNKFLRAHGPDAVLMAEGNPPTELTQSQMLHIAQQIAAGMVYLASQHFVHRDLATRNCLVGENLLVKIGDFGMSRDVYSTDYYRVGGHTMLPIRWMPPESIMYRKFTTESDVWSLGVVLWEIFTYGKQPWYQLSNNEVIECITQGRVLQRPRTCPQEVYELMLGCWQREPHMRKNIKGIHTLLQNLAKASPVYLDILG
Chain of Serine/threonine-protein kinase 10 (Homo sapiens) (O94804 whole entry, looked up): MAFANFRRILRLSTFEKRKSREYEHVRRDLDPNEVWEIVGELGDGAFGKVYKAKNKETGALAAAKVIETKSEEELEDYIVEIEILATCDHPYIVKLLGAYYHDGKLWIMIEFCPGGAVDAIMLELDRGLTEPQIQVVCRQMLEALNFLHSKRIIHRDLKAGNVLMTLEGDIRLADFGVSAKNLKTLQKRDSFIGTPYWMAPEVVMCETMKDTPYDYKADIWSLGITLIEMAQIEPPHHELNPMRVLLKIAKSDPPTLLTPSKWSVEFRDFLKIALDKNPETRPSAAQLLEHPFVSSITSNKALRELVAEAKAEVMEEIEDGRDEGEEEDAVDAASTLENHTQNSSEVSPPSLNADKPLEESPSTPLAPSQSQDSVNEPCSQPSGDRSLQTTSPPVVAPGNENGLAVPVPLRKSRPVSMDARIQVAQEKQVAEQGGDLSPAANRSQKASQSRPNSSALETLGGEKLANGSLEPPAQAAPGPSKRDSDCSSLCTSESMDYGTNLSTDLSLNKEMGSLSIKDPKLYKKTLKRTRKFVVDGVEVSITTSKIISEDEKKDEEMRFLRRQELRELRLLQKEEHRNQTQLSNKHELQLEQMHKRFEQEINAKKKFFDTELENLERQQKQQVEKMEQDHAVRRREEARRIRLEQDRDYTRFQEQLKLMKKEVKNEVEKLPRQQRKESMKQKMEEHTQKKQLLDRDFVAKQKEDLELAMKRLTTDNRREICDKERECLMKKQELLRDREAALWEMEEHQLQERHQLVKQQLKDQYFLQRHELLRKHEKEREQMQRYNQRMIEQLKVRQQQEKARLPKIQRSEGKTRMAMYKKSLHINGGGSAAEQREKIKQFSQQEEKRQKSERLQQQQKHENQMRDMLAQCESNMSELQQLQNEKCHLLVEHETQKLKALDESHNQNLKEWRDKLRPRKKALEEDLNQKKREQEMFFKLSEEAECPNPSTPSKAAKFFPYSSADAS

Consider `Fc1cccc(COc2ccc(Nc3ncnc4sc(-c5cccs5)cc34)cc2Cl)c1`, for which the inhibition came out at 2.88% in assay [1]; 1.85% in assay [2]; 1.29% in assay [3]; 1.21% in [4]; 1.03% in [5]; 2.2% in [6]. The inhibition was 0.81% in assay [7]; -0.26% in assay [8]; 2.5% in assay [9]; 1.44% in assay [10]; 2.05% in [11]; 1.14% in assay [12]. Besides, the inhibition is 6.42% in assay [13]; 1.7% in [14]; 7.89% in assay [15]; 2.84% in assay [16]; 4.63% in assay [17]; -0.64% in assay [18]. Moreover, the inhibition in [19] was 1.65%; in assay [20], 1.29%.
In the case of `NC(=O)c1cccc(Nc2nccc(Nc3cccc4[nH]ncc34)n2)c1`, the inhibition in assay [1] amounted to 6.83%; in assay [2], 0.06%; in [3], 14.1%; in assay [4], 1.25%; in assay [5], 12.9%; in assay [6] it was 15.8%. Moreover, the inhibition in assay [7] was found to be 55.1%; in assay [8], 4.66%; in assay [9], 9.28%; in assay [10], 36.4%; in assay [11], 96.8%; in assay [12] it was 24.5%. Also, the inhibition was 73.7% in assay [13]; 39.2% in assay [14]; 100% in [15]; -1.55% in assay [16]; 31.9% in [17]; 2.55% in assay [18]. The inhibition in [19] came out at 24.3%; in assay [20], 2.67%.
On to `COc1ccc(-c2nn3ncccc3c2-c2ccnc(Nc3ccc(Cl)c(C(F)(F)F)c3)n2)cc1`, for which the inhibition in assay [1] was -1.35%; in assay [2] it was -0.25%; in assay [3] it was 2.61%; in assay [4] it was -0.42%; in [5] it was 2.6%; in [6], 3.13%. In addition, the inhibition is 3.03% in assay [7]; -2.93% in assay [8]; 5% in assay [9]; 1.01% in assay [10]; 6.68% in assay [11]; 4.71% in assay [12]. Further, the inhibition in assay [13] was 2.65%; in assay [14], 0.61%; in [15], -3.91%; in assay [16], 4.44%; in [17], 10.5%; in [18] it was 0.35%. In addition, the inhibition in assay [19] turned out to be 0.58%; in [20], 3.81%.
For the molecule `CC1=C(C(=O)Nc2ccc3[nH]ncc3c2)C(c2ccc(F)cc2)NC(=O)N1` (stereo not given), the inhibition came to 3.3% in assay [1]; 0.91% in [2]; 4.06% in assay [3]; 0.06% in assay [4]; 5.04% in assay [5]; 1.25% in assay [6]. The inhibition in [7] is 3.78%; in assay [8], 1.26%; in assay [9], 1.11%; in assay [10] it was 7.75%; in assay [11], 62.7%; in [12], 3.96%. Also, the inhibition in assay [13] turned out to be 18.5%; in [14] it was 2.09%; in assay [15], 26.9%; in assay [16], 1.26%; in assay [17], 5.18%; in assay [18] it was 1.97%. Further, the inhibition in assay [19] turned out to be 3.21%; in assay [20] it was 7.49%.
For `Cc1nn(C)c2cc(N(C)c3ccnc(Nc4cccc(S(N)(=O)=O)c4)n3)ccc12`, the inhibition in assay [1] came out at 6.3%; in [2], 2.64%; in assay [3], 11.7%; in assay [4], 2.83%; in assay [5], 12.3%; in assay [6], 53.5%. The inhibition in assay [7] is 79.2%; in assay [8], -1.02%; in [9], 26.4%; in assay [10] it was 20%; in [11] it was 89.8%; in [12], 7.86%. For the same molecule, the inhibition was 47.5% in assay [13]; 13.3% in [14]; 93% in [15]; 13.3% in assay [16]; 51.4% in assay [17]; 7.42% in [18]. Further, the inhibition in assay [19] was found to be 30.9%; in assay [20], 53.7%.
`CCn1c(-c2nonc2N)nc2cncc(C(=O)N3CC[C@H](N)C3)c21`: the inhibition worked out at 2.78% in assay [1]; 4.37% in assay [2]; 3.61% in assay [3]; 2.56% in assay [4]; 3.15% in assay [5]; 3.09% in assay [6]. For the same molecule, the inhibition in [7] was 2.08%; in [8], -0.69%; in assay [9] it was 2.6%; in assay [10], 3.07%; in assay [11], 3.21%; in [12] it was 2.84%. The inhibition is 6.38% in assay [13]; 1.58% in [14]; -2.29% in assay [15]; 4.37% in assay [16]; 12% in [17]; 0.43% in [18]. For the same molecule, the inhibition in [19] came out at 2.34%; in assay [20], 5.42%.
Consider `CN(C)c1cc2c(Nc3ccc4nc(Cc5ccccc5)[nH]c4c3)ncnc2cn1`, for which the inhibition was 3.31% in assay [1]; 3.89% in assay [2]; 2.87% in assay [3]; 3.93% in assay [4]; 4.24% in [5]; 8.4% in assay [6]. In addition, the inhibition is 13.7% in assay [7]; -8.04% in [8]; 32.2% in assay [9]; 3.28% in assay [10]; 11.5% in assay [11]; 6.09% in assay [12]. Besides, the inhibition in assay [13] came to 27.4%; in assay [14], 5.94%; in assay [15], 40.3%; in [16] it was 6.78%; in [17], 14.4%; in assay [18], 1.35%. For the same molecule, the inhibition turned out to be 2.07% in assay [19] and 7.88% in assay [20].

As usually defined, the inhibition is the change of the read-out against control, counted positive when it falls.

The values are drawn from ChEMBL document CHEMBL1961873, “Compounds: GSK PKIS; Assays: Nanosyn kinase panel” (2012).
